Compounds with a hit are over-represented: about 2.3% of the library has one in this group of screens.
HSP90 refold inh = inhibitors of HSP90 luciferase refolding in rabbit reticulocyte lysate. luciferase refolding luminescence, 3 h. inhibition, % at 5.6 µM. actives 0.91% (n = 290,000);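 active means inhibition above the screen-wide mean plus 3 SD, computed separately per campaign, cut at about 16% in these data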;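 further: 0% = DMSO wells and 100% = 60 µM geldanamycin wells; inhibitors lower the luminescence because luciferase stays unfolded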
SENP8 block-1 = blocks the human protease SENP8; Q96LD8; purified SENP8, Z-RLRGG-aminoluciferin cleavage, luminescence; inhibition, % at 10 µM; actives 1.2% (n = 330,000); in the data active means inhibition above about 50%
Target sequence (Q96LD8 whole entry, looked up): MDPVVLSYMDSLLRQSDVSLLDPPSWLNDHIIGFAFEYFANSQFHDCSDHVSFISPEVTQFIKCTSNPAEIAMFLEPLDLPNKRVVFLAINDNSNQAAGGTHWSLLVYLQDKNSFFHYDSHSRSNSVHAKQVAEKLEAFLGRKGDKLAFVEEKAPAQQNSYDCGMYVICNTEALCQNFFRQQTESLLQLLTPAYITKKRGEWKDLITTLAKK
LGR2 inh = blocks bursicon-induced cAMP signaling via Drosophila LGR2; HEK293 LGR2, CRE-luciferase, bursicon-stimulated, 4 h; inhibition, % at 9.99 µM; actives 0.35% (n = 380,000); AID 720647;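 active means drop in luminescence signal, shown as inhibition above about 50% in the replicate tests, limit read from the data, passing the limit was not always enough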;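 further: agonist challenge used bursicon conditioned medium at about half maximal strength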
SENP8 block-2 = blocks human SENP8 cleavage of Nedd8 substrate; Q96LD8; recombinant SENP8, Nedd8 substrate fluorescence; inhibition, % at 20 µM; actives 0.64% (n = 360,000); in the data active means inhibition mostly above about 40%, no sharp cut-off; inactive means mostly below about 27%
SENP7 block = inhibitors of human SENP7 protease; Q9BQF6; recombinant SENP7, Z-RLRGG-aminoluciferin luminescence, 40 min; inhibition, % at 5 µM; actives 1.5% (n = 330,000); AID 434973;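 active means inhibition above about 50% at the single test dose, limit read from the data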;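 further: plate controls were DMSO with enzyme for no effect and no enzyme buffer wells for full effect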
SENP6 inh = inhibitors of human SENP6 protease | Recombinant SENP6 catalytic domain, aminoluciferin luminescence | inhibition, % at 10 µM | actives 1.8% (n = 330,000) | Q9GZR1;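 active means inhibition above about 50% at the single tested dose, limit read from the data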;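 further: plate controls were DMSO wells with enzyme for no effect and DMSO wells lacking enzyme for full effect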
Target sequence (Q9GZR1 628-1112 limits assumed): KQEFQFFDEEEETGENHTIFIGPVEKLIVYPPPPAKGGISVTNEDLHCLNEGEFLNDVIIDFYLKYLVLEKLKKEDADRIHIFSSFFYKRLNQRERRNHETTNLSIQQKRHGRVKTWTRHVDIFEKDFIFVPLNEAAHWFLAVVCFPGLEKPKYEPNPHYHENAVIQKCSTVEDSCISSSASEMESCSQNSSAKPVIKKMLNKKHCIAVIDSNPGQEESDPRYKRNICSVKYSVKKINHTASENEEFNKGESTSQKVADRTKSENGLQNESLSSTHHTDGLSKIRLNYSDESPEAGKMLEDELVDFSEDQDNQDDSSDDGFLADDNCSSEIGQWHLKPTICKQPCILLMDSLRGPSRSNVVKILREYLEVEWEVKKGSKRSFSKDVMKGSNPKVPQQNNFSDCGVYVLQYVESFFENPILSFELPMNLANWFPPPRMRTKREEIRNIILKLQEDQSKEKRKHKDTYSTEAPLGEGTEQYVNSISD
HSP90 confirm = confirmation of HSP90 inhibitors; shares compounds with HSP90 refold inh; rabbit reticulocyte lysate, luciferase refolding luminescence, 3 h; inhibition, % at 5.9 µM; actives 64% (n = 2,300); in the data active means inhibition above about 18%;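 further: 0% = vehicle wells and 100% = reference inhibitor wells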
FLuc counter = counter-screen for HSP90 inhibitors: inhibitors of firefly luciferase; shares compounds with HSP90 refold inh; purified native firefly luciferase, luminescence; inhibition, % at 5.9 µM; actives 48% (n = 2,300);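 active means inhibition above the mean inhibition of all tested sample wells plus 3 SD, cut at about 10% in these data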;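 further: 0% = DMSO with luciferase and 100% = wells lacking luciferase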
The depositor's hits bear a star; i = inactive; ? = inconclusive; · = not tested or not shown.

SMILES | HSP90 refold inh | SENP8 block-1 | LGR2 inh | SENP8 block-2 | SENP7 block | SENP6 inh | HSP90 confirm | FLuc counter
Cc1nnc(N/N=C/c2ccccc2O)n1N | 58* | -7 | -7 | 32 | 6 | 1 | -4 | -18
Cc1[nH]c2ccccc2c1C(=O)NS(=O)(=O)Nc1ccc(Cl)cc1 | 18* | 3 | · | -2 | 0 | 5 | 1 | -2
O=C(Nc1ncccc1O)c1ccc2c(c1)OCO2 | · | -18 | -21 | 9 | 19 | -3 | · | ·
FC(F)(F)c1ccccc1-c1nc(-c2ccncc2)no1 | 0 | -4 | -13 | 5 | 4 | 13 | · | ·
CC(=O)Nc1ccc(-c2nnn(CC(=O)c3ccccc3)n2)cc1Cl | 2 | 1 | · | 18 | -1 | -12 | · | ·
CC(=O)c1ccc(S(=O)(=O)N2CCN(C(=O)CSc3ccc(F)cc3)CC2)cc1 | 24* | 2 | -1 | 5 | 4 | 2 | -7 | -10
O=C([C@@H]1[C@@H](CO)[C@@H]2Cn3c(ccc(C4=CCCC4)c3=O)[C@H]1N2C(=O)c1ccncc1)N1CCOCC1 | · | · | -10 | · | · | · | · | ·
Cc1cc(C)c(C#N)c(N2CCCC(C(N)=O)C2)n1 (stereo not drawn) | -3 | -8 | · | i | -9 | -10 | · | ·
CC(=O)Oc1ccc(Nc2ccccc2)cc1 | 31* | -10 | -5 | 16 | -4 | -17 | 56* | -13
COc1ccc(C(=O)Nn2c(SCC(=O)NC3CCCCC3)nc3ccccc3c2=O)cc1 | 62* | 10 | · | 10 | -8 | 12 | 71* | 65*
COc1cccc(/C=C/C(=O)Nc2cccc(C(C)=O)c2)c1OC | -4 | 12 | -34 | -62 | 29 | 33 | · | ·
C[n+]1cccc(C2C(C#N)=C(N)Oc3c2ccc2ccccc32)c1 (stereo not drawn) | 18* | -4 | 3 | 12 | 15 | 18 | -2 | -14
Cc1ccccc1NC(=S)/C(=C(\[O-])c1ccc(C)c([N+](=O)[O-])c1)[n+]1ccccc1 | -2 | 1 | 10 | 31 | 8 | 1 | · | ·
COc1ccc(NC2=C(C(C)=O)C(c3ccc(OC)cc3)C(C(C)=O)C(C)(O)C2)cc1 (stereo not drawn) | 31* | 3 | ? | 16 | -1 | -13 | 4 | 1
CC(C)(C)CC(=O)O/N=C(\N)c1ccccn1 | 21* | -11 | 62* | 17 | 8 | 14 | 35* | 22*
Cc1cccc(C)c1NC(=S)/C(=C(\[O-])c1cccs1)[n+]1ccccc1 | 1 | -5 | -17 | 14 | 5 | 0 | · | ·
C=CCn1c(C)cc(C(=O)CSc2nc3ccccc3[nH]2)c1C | 32* | 14 | 60* | 3 | 30 | 43 | 62* | 63*
C[C@H](CO)N1C[C@H](C)[C@H](CN(C)C(=O)Oc2ccccc2)OCc2cn(nn2)CCCC1=O | · | · | -1 | · | · | · | · | ·
CCCNC(=O)NC[C@@H]1[C@H](c2ccc(C3=CCCC3)cc2)[C@H](CO)N1C(C)=O | · | · | -20 | · | · | · | · | ·
COc1ccc(-c2cc3cc(OC)c(OC)cc3cn2)cc1 | · | 33 | -105 | -340 | 47 | -14 | · | ·
CO[C@H](CN(C)C(=O)C1CCOCC1)[C@H](C)CN([C@H](C)CO)S(=O)(=O)c1ccccc1 | · | · | -30 | · | · | · | · | ·
O=C(CN1C(=O)CCC1=O)NNc1ccc2ccccc2c1 | 26* | 1 | -5 | -116 | 6 | -23 | 13 | -13
COCC(=O)Nc1ccc2c(c1)OC[C@@H](C)N(C(=O)NC(C)C)C[C@H](C)[C@@H](OC)CN(C)C2=O | · | · | 8 | · | · | · | · | ·
CN(C)S(=O)(=O)Oc1ccsc1C(=O)Nc1ccc(Cl)c(Cl)c1 | 20* | -10 | · | 9 | -1 | -17 | 6 | -2
C[C@@H]1CN([C@H](C)CO)C(=O)Cc2cc(NC(=O)C3CC3)ccc2O[C@H]1CN(C)CC1CCCCC1 | · | · | 17 | · | · | · | · | ·
SMILES | HSP90 refold inh | SENP8 block-1 | LGR2 inh | SENP8 block-2 | SENP7 block | SENP6 inh | HSP90 confirm | FLuc counter
Cc1cc(NS(=O)(=O)c2ccc(Nc3nc(-c4sc(NC(=O)c5ccccc5)nc4C)cs3)cc2)no1 | 33* | 43 | · | · | 65* | 72* | 14 | -8
O=C1CCN(c2ccc([N+](=O)[O-])cc2F)CC1 | 34* | -2 | 4 | 21 | -5 | -2 | -5 | -8
Cc1c(NC(=O)c2ccc(-c3ccccc3)cc2)cccc1C(=O)O | 75* | 93* | 56* | 28 | 96* | 99* | 81* | 63*
CSc1ccc(Cl)c(C(=O)Nc2ccc(Cl)cn2)c1 | 3 | -7 | -53 | 7 | -6 | -12 | · | ·
COc1ccccc1/C=C1\SC(=O)N(CCC(=O)N2CCCCC2CCO)C1=O (stereo not drawn) | 6 | -9 | 7 | -33 | -5 | 2 | · | ·
CCN1C(=O)/C(=C\C=C2/C=CC=CN2CC)SC1=S | 3 | 0 | 7 | 29 | 7 | 6 | · | ·
Cc1cccc(NCc2cc(Cl)cc(Cl)c2O)n1 | 18* | 0 | 9 | 5 | 4 | -4 | -2 | -4
CC(C)NC(=O)N1[C@@H](CO)[C@@H](c2ccccc2)C12CN(Cc1ccc(F)cc1)C2 | · | · | 5 | · | · | · | · | ·
CCOC(=O)/C(C#N)=C/c1cc(C)n(-c2ccccc2)c1C | 54* | -3 | · | -232 | -7 | 1 | 65* | 64*
COCCCN=C1NN=C(c2cc(C)n(Cc3ccccc3Cl)c2C)CS1 | 21* | 5 | -11 | -3 | 2 | -16 | 48* | 23*
COc1cccc(NC(=O)c2ccccc2C(F)(F)F)c1 | 1 | -5 | 1 | 8 | -12 | -17 | · | ·
Cc1c(/C(O)=C2/C(=O)C(=O)N(Cc3cccnc3)C2c2cccs2)cnn1-c1ccccc1 (stereo not drawn) | 55* | -2 | · | -77 | -4 | -7 | 55* | 53*
O=C(C[C@@H]1CC[C@H]2[C@@H](COC[C@@H](O)CN2C(=O)c2ccncc2)O1)NC1CCC1 | · | · | 13 | · | · | · | · | ·
Oc1ccc(N2Cc3ccccc3C2)cc1 | 0 | -8 | · | 9 | 1 | -2 | · | ·
CCCNC(=O)N(C)C[C@@H]1Oc2cc(-c3ccccc3F)ccc2S(=O)(=O)N([C@@H](C)CO)C[C@H]1C | · | · | -5 | · | · | · | · | ·
Cc1c(Cl)cccc1NC(=O)CCCn1cnc([N+](=O)[O-])n1 | 18* | -1 | 1 | 25 | 5 | -11 | 2 | -4
O=C(N/N=C/c1ccncc1)c1ccccn1 | 2 | -9 | -12 | 11 | 7 | 15 | · | ·
